Assay outcomes from PubChem.
CtBP-E1A inh = qHTS Assay for Inhibitors of the CtBP/E1A Interaction; CtBP / adenovirus E1A interaction (AlphaScreen); AID 651724, 2012; AlphaScreen GST-E1A/His-CtBP binding, 1536-well; hits give low values; 340,000 tested, 0.49% active; activity change, % (test concentration not listed); in the data active means activity change below about -65%; inconclusive means mostly about -30% to -63%
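GST-E1A and His-tagged CtBP (125 nM each as 5X stock) were preincubated with pin-transferred compound for 2 h at 37 °C in the dark, then glutathione donor and nickel acceptor beads were added for 1 h before AlphaScreen reading.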
DT40 TDP1 CPT = qHTS for Inhibitors of human tyrosyl-DNA phosphodiesterase 1 (TDP1): qHTS in cells in presence of CPT | chicken DT40 Tdp1-/-;hTDP1 cells + 20 nM CPT, ATP luminescence, 48 h | Potency, µM (highest dose often 46.2 µM), for inactives: top-dose activity change, negative = growth inhibition, hits mostly inhibitors | 420,000 tested, 12% active; further: potency means the concentration at half of the fitted maximal effect; nearly all actives have a fitted effect of over 55% in size
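Cell growth measured by CellTiter-Glo luminescence after a minimum 48 h, 37 C compound exposure with 20 nM CPT in Tdp1-knockout DT40 cells stably expressing hTDP1, seeded 400/well; qHTS titration format.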
IL1B secr inh = qHTS for Inhibitors of Inflammasome Signaling: IL-1-beta AlphaLISA Primary Screen. THP-1 LPS/ATP IL-1B secretion, AlphaLISA, 16 h; hits give low values. activity change, % at 57.5 µM. 360,000 tested, 4.7% active; in the data active means activity change below about -50%; inconclusive means mostly about -30% to -49%
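Secreted IL-1B measured by AlphaLISA bead assay after 16 h compound exposure of THP-1 cells; compounds (final up to 57.5 uM) added 1 h before LPS (250 ng/mL) and ATP (1.25 mM) stimulation; lower signal means less secretion.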
TDP1 block = qHTS Assay for Inhibitors of Tyrosyl-DNA Phosphodiesterase (TDP1). Tyrosyl-DNA phosphodiesterase 1 (Homo sapiens), Q9NUW8. recombinant TDP1, AlphaScreen DNA substrate cleavage. Potency, µM (doses to about 130 µM), inactives show at the top dose activity change, negative = inhibition, most hits filed as inhibitors. 350,000 tested, 0.28% active. AID 485290, 2010; further: potency means the concentration at half of the fitted maximal effect; nearly all actives have a fitted effect of over 40% in size
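Compounds were preincubated with Tdp1 (1 nM final) for 15 min at room temperature before substrate (15 nM final) started a 5 min reaction; beads (10 ug/ml final) were then added for 10 min before AlphaScreen detection.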
Six1-Eya2 blk = qHTS Assay for Inhibitors of the Six1/Eya2 Interaction. activity change, % (no concentration beside the values). 360,000 tested, 0.56% active. Homeobox protein SIX1 (Homo sapiens) + Protein phosphatase EYA2 (Homo sapiens), …. AlphaScreen GST-Six1/His-Eya2 binding, biochemical; hits give low values; in the data active means activity change below about -65%; inconclusive means mostly about -30% to -63%
Target sequence (O00167 whole entry, looked up): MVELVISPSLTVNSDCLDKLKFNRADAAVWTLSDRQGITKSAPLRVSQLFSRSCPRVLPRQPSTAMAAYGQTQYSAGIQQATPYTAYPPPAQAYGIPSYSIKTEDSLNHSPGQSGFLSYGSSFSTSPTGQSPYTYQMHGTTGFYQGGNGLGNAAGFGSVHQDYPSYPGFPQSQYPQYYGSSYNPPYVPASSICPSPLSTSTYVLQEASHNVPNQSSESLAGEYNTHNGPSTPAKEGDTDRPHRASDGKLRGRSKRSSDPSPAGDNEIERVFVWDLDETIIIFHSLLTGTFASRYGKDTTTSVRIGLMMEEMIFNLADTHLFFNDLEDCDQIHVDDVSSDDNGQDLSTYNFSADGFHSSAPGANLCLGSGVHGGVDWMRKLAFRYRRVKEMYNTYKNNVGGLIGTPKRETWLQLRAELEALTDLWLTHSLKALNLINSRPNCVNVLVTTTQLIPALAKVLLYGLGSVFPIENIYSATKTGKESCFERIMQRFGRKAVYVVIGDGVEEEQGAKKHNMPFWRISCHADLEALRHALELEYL
Target sequence (Q15475 whole entry, looked up): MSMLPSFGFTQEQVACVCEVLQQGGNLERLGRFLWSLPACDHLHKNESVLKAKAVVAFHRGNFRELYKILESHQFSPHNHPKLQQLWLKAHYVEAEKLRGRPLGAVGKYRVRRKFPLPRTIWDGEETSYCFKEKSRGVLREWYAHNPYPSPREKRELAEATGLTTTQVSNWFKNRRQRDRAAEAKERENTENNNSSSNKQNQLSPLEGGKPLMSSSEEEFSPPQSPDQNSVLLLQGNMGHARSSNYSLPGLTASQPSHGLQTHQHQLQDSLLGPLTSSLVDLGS
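GST-Six1 + His-Eya2 (5X stock: 250/500 nM); Tris pH 8.0, 300 mM NaCl, 0.05% BSA, 0.02% Tween 20; GSH donor/Ni acceptor beads; 1 h 37 °C dark; AlphaScreen readout.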
DT40 TDP1 no CPT = qHTS for Inhibitors of human tyrosyl-DNA phosphodiesterase 1 (TDP1): qHTS in cells in absence of CPT | 420,000 tested, 15% active | Potency, µM (highest dose often 46.2 µM), for the others: at the top dose activity change, negative = growth inhibition, usual class: inhibitors | AID 686978, 2013 | DT40 Tdp1-/- hTDP1 cells, no CPT, ATP luminescence, 48 h; further: potency means the concentration at half of the fitted maximal effect; nearly all actives have a fitted effect of over 55% in size
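DT40 Tdp1-/-;hTDP1 cells, no CPT (DMSO vehicle only), 400 cells/well; compounds pin-transferred; ≥48 hr, 37 °C; CellTiter-Glo 30 min RT dark, luminescence read.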
The depositor's hits bear a star; u = inconclusive; x = no result shown; [ ] = remark or other dose. Shown are actives, neighbours in structure and some others; about 18% of the full set was active somewhere. Unless noted, the call rests on the fitted dose curve; in most records, active means well fitted curve in the direction sought with a large enough effect; inconclusive means small, poorly fitted or top-dose-only effect, or another doubt; inactive means no such curve, though single readings can be large; an effect the other way counts as inactive or inconclusive. On the % scale 0 is the no-effect control and ±100 the full control effect.

SMILES	CtBP-E1A inh	DT40 TDP1 CPT	IL1B secr inh	TDP1 block	Six1-Eya2 blk	DT40 TDP1 no CPT
Nc1nc2ncn(COCCO)c2c(=O)[nH]1	x	18.1%	x	x	x	-4.0%
N/C(=N\OC(=O)C(c1ccccc1)c1ccccc1)c1ccncc1	-14.6	-4.2%	-14.1	x	19.2	29.1µM*
CCN1C(=O)CC(N2CCC(C(=O)OC)CC2)C1=O (centres undefined)	-0.5	12.7%	9.7	5.6%	-1.3	-16.8%
COc1ccc2oc(=O)c(-c3nc4ccc(C)cc4[nH]3)cc2c1	x	1.03µM*	x	7.4%	x	1.46µM*
Cc1ccc(C)c(S(=O)(=O)N2CCCC2CNC(=O)C(=O)NCCc2ccco2)c1 (centres undefined)	-1.2	u	7.1	x	-7.6	u
CCOc1ccccc1NC(=O)c1ccc(Cl)c(NC(=O)CC(c2ccccc2)c2ccccc2)c1	-3.5	18.4µM*	9.9	2.9%	-14.0	u
OC(c1ccccc1)c1ncc(-c2ccc(Oc3ccccc3)cc2)[nH]1 (centres undefined)	-14.3	23.1µM*	-3.6	x	-26.3	18.4µM*
C=CCN(c1ccccc1OC)S(=O)(=O)c1cccc(C(=O)OCC(=O)c2c(N)n(C)c(=O)n(C)c2=O)c1	-7.6	u	6.4	x	-10.2	18.4µM*
COc1cccc(Nc2nnc(-c3cc4ccc(O)cc4oc3=O)s2)c1	x	u	x	u	x	23.1µM*
Cc1cnc(NC(=O)Nc2ccc(OCc3ccccc3)cc2)c(Br)c1	-3.6	u	-5.3	x	-2.9	16.4µM*
Cc1ccc(C(=O)N2CCCC(CCC(=O)NCc3ccc(F)c(F)c3)C2)cn1 (centres undefined)	1.6	-28.6%	33.7	x	6.9	-3.9%
CCOC(=O)c1c(CSc2ccsc2)n(C)c2cc(Br)c(O)c(CN(C)C)c12	-0.6	18.4µM*	-53.0*	4.8%	-23.0	23.1µM*
CCC(C)[C@H](NC(=O)C1CC(=O)N(c2ccc(OC)cc2)C1)C(=O)N1CCCCC1 (some centres undefined)	9.9	5.8%	3.8	2.5%	-0.2	17.1%
O=c1c2ccccc2nc2sc(Nc3ccc(F)cc3)nn12	x	x	x	56.2µM*	x	x
COc1ccc(Nc2nnc(-c3ccc(C)c(S(=O)(=O)N4CCOCC4)c3)c3ccccc23)cc1	x	14.6µM*	x	4.8%[12.3 µM]	x	7.31µM*
Cc1oc(C)c2c(=O)cc(-c3ccc4c(c3)OCO4)cc(OC(=O)c3cccc(Br)c3)c12	x	u	x	2.5%	x	u
O=C(CCl)NC(Cc1ccccc1)C(=O)OCC(=O)c1ccc(-c2ccccc2)cc1 (centres undefined)	6.1	u	-85.9*	x	3.7	u
COc1ccc(-c2nnc3n2N=C(c2ccccc2OC)CS3)cc1	x	x	x	6.8%	x	x
COc1cccc2c1C(=N)c1c(O)c3c(c(O)c1C2=O)CC(O)(C(C)=O)CC3OC1CC(N)C(O)C(C)O1 (centres undefined)	u	0.164µM*	-102.2*	x	u	0.184µM*
CC(C)(C)c1ccc(C(=O)Nc2ccc(NC(=O)c3ccc(Cl)c(Cl)c3)cc2)cc1	x	11.6µM*	x	-1.3%[12.3 µM]	x	14.6µM*
COc1ccc(CNC(=O)OC23CN(C(=O)OC(C)C)N(C(=O)OC(C)C)CC2(O)CN(S(=O)(=O)c2ccc(C)cc2)C3)cc1OC (centres undefined)	4.8	u	-5.8	x	-0.6	u
COc1cccc(C2/C(=C(/O)c3cnn(-c4ccccc4)c3C)C(=O)C(=O)N2CCN(C)C)c1OC (centres undefined)	7.5	-13.6%	5.8	5.8%	3.8	-1.1%
Cc1ccc(C(=O)Nc2cc3ccccc3oc2=O)cc1	6.4	2.06µM*	36.6	4.9%	7.1	3.66µM*
Cc1ccc(N(CC(=O)N2CCN(c3ccc(F)cc3)CC2)S(=O)(=O)c2c(C)noc2C)cc1	-0.8	14.6µM*	-16.4	5.6%	-8.5	u
O=C1NC(=S)S/C1=C\c1ccc(SCc2ccccc2)o1	-17.0	-15.9%	4.9	2.7%	-23.7	u
SMILES	CtBP-E1A inh	DT40 TDP1 CPT	IL1B secr inh	TDP1 block	Six1-Eya2 blk	DT40 TDP1 no CPT
Cc1ccc(N(CC(=O)N2CCN(c3ccc(Cl)cc3)CC2)S(=O)(=O)c2c(C)noc2C)cc1	x	u	x	4.7%	x	23.1µM*
COc1cc(NC(=O)CN(C)CCOc2ccccc2)c(C)cc1[N+](=O)[O-]	x	u	-19.4	x	-13.3	u
O=C(N/N=C/c1cn(-c2ccccc2)nc1-c1ccc2c(c1)OCCO2)c1ccncc1	-3.8	-12.0%	-2.0	50.1µM*	-10.7	-28.8%
COc1ccc(Cl)cc1NC(=O)CC(=O)Nc1cc(Cl)ccc1OC	0.0	-1.8%	9.1	-7.7%[0.0935 µM]	-7.3	-28.9%
Cc1cnc(CNC(=O)CC2C(=O)NCCN2Cc2ccccc2F)cn1 (centres undefined)	-4.9	1.2%	-15.8	11.6%	0.1	9.7%
CN1CCc2nc3sc(C(=O)C45CC6CC(CC(C6)C4)C5)c(N)c3cc2C1	0.7	u	-16.2	2.0%	9.9	u
O=C(CCCN1C(=O)/C(=C/c2cccs2)SC1=S)NNC(=O)c1ccncc1	-6.0	u	0.0	1.2%	-12.8	u
CCc1c(C)nc2ncnn2c1N1CCCC(C(=O)Nc2cc(F)ccc2C)C1 (centres undefined)	-1.5	16.4µM*	-4.9	5.6%	9.1	20.6µM*
COc1ccc(NC(=O)CCS(=O)(=O)c2ccc(Br)s2)cc1	2.1	u	27.1	x	-1.3	u
CCCCOC(=O)C1=C(C)Nc2nnnn2C1c1ccccc1Cl (centres undefined)	-4.7	u	7.6	4.9%	6.1	13µM*
COc1ccc(Cl)cc1N(CC(=O)N/N=C/c1ccc(OC(C)C)cc1)S(=O)(=O)c1ccc(C)c([N+](=O)[O-])c1	1.5	-16.0%	-14.6	2.7%	-13.0	-18.6%
O=C(CCS(=O)(=O)c1nc(-c2cccs2)cc(C(F)(F)F)n1)Nc1cccc(O)c1	x	2.31µM*	x	8.8%	x	5.17µM*
CCN1C(=O)/C(=C2/C(=O)N3c4c(cc(OC(C)=O)cc42)C(C)=CC3(C)C)SC1=S	4.4	u	10.9	5.3%	-8.3	u
NS(=O)(=O)c1ccc(CCNC(=O)CNCCc2ccc(C(F)(F)F)cc2)cc1	x	u	21.3	x	6.8	u
CCCNC(=O)C1(C)CCN1C(=O)Cc1ccc(C(C)(C)C)cc1 (centres undefined)	8.7	u	42.4	x	0.0	14.6µM*
